This note sets out measurements from PubChem BioAssay (NCATS).

The structures appear in SMILES notation. Inconclusive results are not listed. A number with no mark means an inactive call. The call rests on the fitted dose curve; in most records, active means well fitted cell-killing curve with a large enough effect; inconclusive means small, poorly fitted or top-dose-only effect, or effect the other way; inactive means flat fitted curve, though single readings scatter.
On the % scale 0 is the no-effect control and ±100 the full control effect.

The test system of this experiment is PA-1. As to the kind of experiment: Primary qHTS to identify gynecologic anti-cancer compounds using libraries of approved drugs and bioactive compounds (AID 1345084). Further: nearly all actives have a fitted effect of over 55% in size. The settings on record: Gynecologic cancer cell panel viability, ATPlite luminescence, 48 h; series mostly up to 57.5 µM; activity change, negative = cytotoxicity: at the top concentration. A digest of the protocol: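 ATP-based viability (ATPlite), 1,000 cells/well, 16 h pre-incubation, 48 h compound at 37 C, 5% CO2, 15 min RT before read.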
For orientation: Quantitative high-throughput screening tests each substance at several concentrations.
In the case of `COc1cnc(-c2ccc(Cn3c(CC(C)(C)C(=O)O)c(SC(C)(C)C)c4cc(OC[C@@H]5Cc6ccccc6N5C(C)=O)ccc43)cc2)nc1`, the “activity change, negative = cytotoxicity” value was 19.5% [at 38.5 µM].

As to `COC(=O)C(CC1CCCC1)c1ccc(S(C)(=O)=O)cc1` (stereo unspecified), the “activity change, negative = cytotoxicity” value was -6.46%.

For the compound `N#Cc1cccc(-c2c[nH]c3ncnc(N4CCOCC4)c23)c1`, the “activity change, negative = cytotoxicity” value was -10.2%.

As for `CC(=O)O[C@@H]1[C@@H](O)[C@H](C)O[C@@H](O[C@H]2[C@@H]3C=CO[C@@H](O[C@@H]4O[C@H](CO)[C@@H](O)[C@H](O)[C@H]4OC(C)=O)[C@@H]3[C@@]3(CO)O[C@@H]23)[C@@H]1OC(=O)/C=C/c1ccc(O)cc1`, the “activity change, negative = cytotoxicity” value was 1.25% [at 25.3 µM].

As for `COc1ccc(-n2[nH]c3c(cnc4ccccc43)c2=O)cc1`, the “activity change, negative = cytotoxicity” value is 16.1%.

On to `COc1cc(/C=C/C(=O)OC[C@H]2O[C@@H](OC3OC=C(C(=O)O)C4C(O)CC(C)(O)C34)[C@H](O)[C@@H](O)[C@@H]2O)cc(OC)c1O` (stereo partly specified), for which the “activity change, negative = cytotoxicity” value was 0.107% [at 25.3 µM].

As for `CC1(C)CC[C@]2(C(=O)O[C@@H]3O[C@H](CO)[C@@H](O)[C@H](O)[C@H]3O)CC[C@]3(C)C(=CCC4[C@@]5(C)CC[C@H](O[C@@H]6O[C@H](C(=O)O)[C@@H](O)[C@H](O)[C@H]6OC6OC(CO)C(O)C(O)C6O)C(C)(C)C5CC[C@]43C)[C@@H]2C1` (stereo partly specified), the activity change, negative = cytotoxicity is 17.8% [at 11.6 µM].

With `CC1(C)CCC[C@]2(C)C1CC=C(CO)[C@H]2CC/C(=C/CO)CO` (stereo partly specified), the “activity change, negative = cytotoxicity” value was 4.36% [at 38.5 µM].

As to `CCC(C)C(N)C(=O)NCCN1CCOCC1` (stereo unspecified), the “activity change, negative = cytotoxicity” value was 6.87%.

On to `N#Cc1cccc(-c2nc(-c3cccnc3)no2)c1`, for which the “activity change, negative = cytotoxicity” value was 4.8% [at 25.3 µM].

Consider `CC1CCC2C(C)(C)[C@H](O)CC[C@]2(C)C12Cc1c(O)cc3c(c1O2)CN(C(CCC(=O)O)C(=O)O)C3=O` (stereo partly specified), for which the “activity change, negative = cytotoxicity” value was 4.2% [at 25.3 µM].
